# Results reported in PMC12864922, “TDP-43 directly inhibits mRNA accumulation in neurites through modulation of mRNA stability”.
# Whole data set: some 9,900 sequences, median “r (bound/input frequency ratio)” near 0.7, cut for the highest 2% near 6.5. Many of the other results were omitted from the sample, so the highest values are more common in it than they were.
# B1: ENSMUSG00000042529.499|Kcnj12 (ssRNA)
# RNA: GGGAGUUCUACAGUCCGACGAUCGCUUCGAUAUCCGCAUGCUACUGGACCAUGUACAGGGCUCCCUGGGGCUUGUCCUCAGGGGCAGAGAAGGACAUGGUGGCAGCAGCACUGAGAACAGGAGCAUGGCCUCUCUCAGACCCCAGGGCAGUCAUUCAGUCUUUUCCAUGGACACUCCCCACCGCUCCACAUACUGCCUCCGCCUCAUUCUUGGGCUCUUCCUGCCUUGCUGUCUUUCCUUCCACACAGAAGCACCAAGCAUCAUCCAUUCCCAUAGGCAAGCCCAGGGCACUCCCAGAGCUCCCUCUUGCGGUCGCACUAGUGUGGAAUUCUCGGGUGUCAAGG
# B2: ENSMUSG00000061578.701|Ksr2 (ssRNA)
# RNA: GGGAGUUCUACAGUCCGACGAUCGCUUCGAUAUCCGCAUGCUAUACUCCCAGAUCUGGGGUGAUCUCUUGAGGUGCCUUCCUGUAGUCUCUUGUGUCAUCUUCUUCUAAGACCACUAAUAACACCGCCUUUCUCCUUGAUCCGGGCCUCAGACCUCUUCAGAGAUUCUUUCUCUGAAUGUACGUGGGGGACUCCAACAGAUGUUGGGAGAAGACUCAAUAUGAGCAUACGGGGUCAUUGUUCAAUCCUGUAUCAAGACCUUGGAGUUGUCUAAGGCUGUGGGUUUUAAAUACCUGCUGCAGGCCUCUUGCGGUCGCACUAGUGUGGAAUUCUCGGGUGUCAAGG
# B3: ENSMUSG00000032194.16|Kank2 (ssRNA)
# RNA: GGGAGUUCUACAGUCCGACGAUCGCUUCGAUAUCCGCAUGCUACAGCCACAAGCCACGCAUCAAACCGUCCCUCCUCCAUCCCUCUGUCCCAUUCUGCCUCGGCAUUCCUCAGCCCCUGAACUUCCCUGAGGGAGCCCUGACAUCUACCAGGCUCAAGCUCCUGGAAGCCUUUCCCAGCACCCUGGGUUCAAAGCCAGAAAGCCAAGCUACAUUCUCCUCCCAGUUGGCACCAGUUGACAACGCCUUGGGUGUGGGUUUCUUGUAAAGAACAUAGAGAACAAUCAGCCGGCAAUUAUGGGAGGCUCUUGCGGUCGCACUAGUGUGGAAUUCUCGGGUGUCAAGG
# B4: ENSMUSG00000034801.130|Sos2 (ssRNA)
# RNA: GGGAGUUCUACAGUCCGACGAUCGCUUCGAUAUCCGCAUGCUAGGCACUGAGAGGAGCCAGCGCUCGAGGGCGUUCUCACGCCUGACUGAUAGAUACCUUUUUAGGGUGAUGAACUUACACAGAUGCAGAAGAUAUGGGGUGGUGGUCCUGGGUUUUAACCCUCUGACCGUCUUCUAGCUUCUAAUUUUGUUUGGUUUUUACAUCUAGGAGACUUAGGAAUAAUACCCACUGUUCUUAAACUCUUUGAGACCAUGUCUUAAAUGUCAGUAUUUGCUGCUGAAGACAAAAACGGAAAAUAGAAUCUCUUGCGGUCGCACUAGUGUGGAAUUCUCGGGUGUCAAGG
# B5: ENSMUSG00000031028.491|Tub (ssRNA)
# RNA: GGGAGUUCUACAGUCCGACGAUCGCUUCGAUAUCCGCAUGCUACACCCUUUUAAAUGAACAUGGGGUGGUGAUGGUGCCUUAACAAUCUUGACACUAAGGUGAAGCAAGCAAGUAAGGUGUGUGCCUCUGGGAAGACAGGAGUCGGAAGCCAAGGUGUGUGGCAACAGUCUGGAAGAGAGCUUUUGGUAAUCAUACCGUCUUCAGUGACAAGGCAACAAUGCUGUAAAGUGGGUUUGUUUGGUUUUGUUUUUUCUUUCUCUUUUAUGGAAAUGGCAGGUCUAUUUGCCUCAAACGUUAUGUAGCUCUUGCGGUCGCACUAGUGUGGAAUUCUCGGGUGUCAAGG
# B6: ENSMUSG00000028439.155|Fam219a (ssRNA)
# RNA: GGGAGUUCUACAGUCCGACGAUCGCUUCGAUAUCCGCAUGCUAGCCAUUUCACCCUAGCUCAAAGUCCAGGAGCCAGGCUUCCAGAAAGGCUCUUCAAGAGCAAGCUUAAGGAAAUACAGUGAGCCAAGUGGCUGUAUGAUAUGGUAUGGUAUGGUAUGGUAUGGUAUGGUAUGGUAUGCACAUGUGUGUGCAUGUGUGUGUGCCUGUGUGUGUGCGUGUGCGUGUGUGUAUGUGUGUGCGUGUGUGUGUGUGUGUGUUGUACCCGAGUGUGUGUUGAGCCUAUCUGUCCAGGGAACCAGAUUCUCUUGCGGUCGCACUAGUGUGGAAUUCUCGGGUGUCAAGG
# B7: ENSMUSG00000028439.153|Fam219a (ssRNA)
# RNA: GGGAGUUCUACAGUCCGACGAUCGCUUCGAUAUCCGCAUGCUACUGUGCCCCAUUGCCAUUUCACCCUAGCUCAAAGUCCAGGAGCCAGGCUUCCAGAAAGGCUCUUCAAGAGCAAGCUUAAGGAAAUACAGUGAGCCAAGUGGCUGUAUGAUAUGGUAUGGUAUGGUAUGGUAUGGUAUGGUAUGGUAUGCACAUGUGUGUGCAUGUGUGUGUGCCUGUGUGUGUGCGUGUGCGUGUGUGUAUGUGUGUGCGUGUGUGUGUGUGUGUGUUGUACCCGAGUGUGUGUUGAGCCUAUCUGUCCACUCUUGCGGUCGCACUAGUGUGGAAUUCUCGGGUGUCAAGG
# B8: ENSMUSG00000028439.154|Fam219a (ssRNA)
# RNA: GGGAGUUCUACAGUCCGACGAUCGCUUCGAUAUCCGCAUGCUACCCAUUGCCAUUUCACCCUAGCUCAAAGUCCAGGAGCCAGGCUUCCAGAAAGGCUCUUCAAGAGCAAGCUUAAGGAAAUACAGUGAGCCAAGUGGCUGUAUGAUAUGGUAUGGUAUGGUAUGGUAUGGUAUGGUAUGGUAUGCACAUGUGUGUGCAUGUGUGUGUGCCUGUGUGUGUGCGUGUGCGUGUGUGUAUGUGUGUGCGUGUGUGUGUGUGUGUGUUGUACCCGAGUGUGUGUUGAGCCUAUCUGUCCAGGGAACCUCUUGCGGUCGCACUAGUGUGGAAUUCUCGGGUGUCAAGG
# B9: ENSMUSG00000058297.516|Spock2|37:41 (ssRNA)
# RNA: GGGAGUUCUACAGUCCGACGAUCGCUUCGAUAUCCGCAUGCUAAUCUUACCCCCAGUGUUCCACAGGAGUCGUGACCACCACACAUGGGUGGGCACAGGUCUGCCUUGCUCCAGCCCCCUCCCUUGGUUUCUGUUGGUACCCAUUUGGCUUUUAUCUGCUUUCUGCUUCACCACUAAGUGCGUAGGUGGGGUCUUUUGAUAUCGGCUCCCCAAAGCCCAAGCCCACAGCCCUAGGAGAGAACCAGGGGCCCAUCUUUGACACCUGGGCCAUCACGAGCCCUCCCGCCUGCAGUUGUCCUAGGGCUCUUGCGGUCGCACUAGUGUGGAAUUCUCGGGUGUCAAGG
# Biological target: TDP-43 (Homo sapiens, UniProt Q13148 1-414)
# Sequence (Q13148 whole entry): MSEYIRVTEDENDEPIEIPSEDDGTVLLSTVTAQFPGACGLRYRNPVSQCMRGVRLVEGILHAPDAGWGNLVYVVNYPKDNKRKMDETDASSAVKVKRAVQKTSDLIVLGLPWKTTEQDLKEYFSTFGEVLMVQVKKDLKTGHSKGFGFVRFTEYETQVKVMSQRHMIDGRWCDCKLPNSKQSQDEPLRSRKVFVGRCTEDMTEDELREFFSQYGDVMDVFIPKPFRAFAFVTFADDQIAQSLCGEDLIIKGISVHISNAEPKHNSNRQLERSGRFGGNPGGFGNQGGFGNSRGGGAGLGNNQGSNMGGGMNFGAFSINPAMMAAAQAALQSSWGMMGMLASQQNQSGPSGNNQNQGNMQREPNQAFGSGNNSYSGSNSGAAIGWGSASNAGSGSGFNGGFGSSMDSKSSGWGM
# Assay: RNA Bind-n-Seq with designed 260-mer pool; 25 mM Tris-HCl, 150 mM KCl, 3 mM MgCl2, BSA (printed 500 mg/mL), 20 units/mL SUPERase IN; pH not stated; 500 nM RNA pool, 1 h, 4 C; TDP-43 5, 50, 500 nM; high values mean tight binding
# Settings: protein: recombinant; tags: SBP (GST cleaved off with PreScission; pGEX-GST-SBP)
# Method in brief: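 For each oligo, R gives binding as its mapped-read-normalized abundance after pulldown divided by its abundance in input. Bead-captured SBP-tagged TDP-43 (5, 50 or 500 nM) was incubated with 500 nM of an in vitro-transcribed 260-nt 3′ UTR oligo pool for 1 h at 4 °C in 25 mM Tris-HCl, 150 mM KCl, 3 mM MgCl2, BSA and SUPERase IN on streptavidin beads. Washed, biotin-eluted RNA was reverse transcribed, PCR-amplified and sequenced.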
row,Binder,binding signal
1,B1,1.51 R (bound/input frequency ratio)
2,B2,0.292 R (bound/input frequency ratio)
3,B3,1.15 R (bound/input frequency ratio)
4,B4,0.376 R (bound/input frequency ratio)
5,B5,1.97 R (bound/input frequency ratio)
6,B6,7.8 R (bound/input frequency ratio)
7,B7,6.09 R (bound/input frequency ratio)
8,B8,7.96 R (bound/input frequency ratio)
9,B9,0.797 R (bound/input frequency ratio)
